Measurements published in PubChem BioAssay (NCATS).
Inconclusive results are not listed. Calls of active or inactive are those of the source. Unless noted, calls follow the shape of the dose curve; as a rule, active = well fitted curve in the direction sought with a large enough effect; inconclusive = small, poorly fitted or top-dose-only effect, or another doubt; inactive = no such curve, though single readings can be large; an effect the other way counts as inactive or inconclusive.

Tests used:
[1] = MultiTox-Fluor Cytotoxicity Assay - LYMP1-003 - Live Cells (AID 962);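 also: 0% = DMSO only and full loss = 92 µM tetraoctylammonium bromide; cytotoxic hits lower the live-cell protease signal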
Summary of the method: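 Human lymphoblastoid line LYMP1-003 in complete culture medium, treated 16 hr with titrated compounds. Viable cells quantified via cell-permeant GF-AFC substrate fluorescence; AC50 derived by Hill fitting.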

[2] = Cell Viability - LYMP1-003 - Assay at 24 hr (AID 963);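 also: plate controls were DMSO only for no effect and tetraoctylammonium bromide positive control for full effect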
Summary of the method: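 The lymphoblastoid line was treated with titrated compounds for 24 hours, and viable cell number estimated from luciferase-based ATP luminescence.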

[3] = Cell Viability - LYMP1-003 - Assay at 40 hr (AID 964); also: series mostly up to about 92 µM; % is scaled to controls: 0 for no effect and ±100 for the full control effect; nearly all actives have a fitted effect of over 60% in size
Summary of the method: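 Acute toxicity is scored as a concentration-dependent loss of intracellular ATP in LYMP1-003 cells (2500/well, complete medium) after 40 hr at 37 C, measured by CellTiter-Glo luminescence; AC50 values derive from standard Hill modelling.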

[4] = Cell Viability - LYMP2-003 (AID 965);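 also: cells exposed to compounds for 24 h before reading; 0% = DMSO only and full effect = 92 µM tetraoctylammonium bromide; nearly all actives have a fitted effect of over 50% in size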
Summary of the method: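 Acute cytotoxicity is scored as a concentration-dependent drop in intracellular ATP, measured by luciferase luminescence in human lymphoblastoid cells treated for 24 hours at 37 C. AC50 values derive from Hill-equation modelling.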

[5] = Cell Viability - LYMP2-004 (AID 966);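 also: plate controls were DMSO only for no effect and tetraoctylammonium bromide control for full effect; nearly all actives have a fitted effect of over 65% in size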
Summary of the method: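 Viable-cell number estimated from ATP luminescence (CellTiter-Glo) in 2500 human lymphoblastoid cells/well after 24 hr at 37 C with compound. AC50 fitted to the standard Hill equation.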

[6] = Cell Viability - LYMP2-005 (AID 967);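 also: series mostly up to about 92 µM; plate controls were DMSO only for no effect and 92 µM tetraoctylammonium bromide control for full effect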
Summary of the method: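 qHTS viability screen in LYMP2-005 cells: 24 h at 37 C with compound, ATP luminescence via CellTiter-Glo, AC50 from Hill curves.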

[7] = Cell Viability - LYMP2-011 (AID 969);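 also: 0% = DMSO only and full inhibition = 92 µM tetraoctylammonium bromide; nearly all actives have a fitted effect of over 60% in size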
Summary of the method: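 Cells seeded at 2500 per well rest 5 hr before compound addition, then incubate 24 hr at 37 C. CellTiter-Glo reagent is added for 30 min at room temperature before luminescence detection.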

[8] = Cell Viability - LYMP2-013 (AID 970);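 also: series mostly up to about 92 µM; 0% = DMSO only and full inhibition = tetraoctylammonium bromide control; nearly all actives have a fitted effect of over 55% in size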
Summary of the method: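 In complete culture medium, human lymphoblastoid cells were dosed for 24 hr at 37 C, with tetraoctylammonium bromide (6.4pM to 92 uM) as positive control. Viability reflects luciferase-based ATP signal; AC50 derived from concentration-response curves.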

[9] = Cell Viability - LYMP2-015 (AID 971);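 also: 0% = DMSO only and full effect = 92 µM tetraoctylammonium bromide; nearly all actives have a fitted effect of over 55% in size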
Summary of the method: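 AC50 values reflect Hill-model fits of ATP-based luminescence (CellTiter-Glo) from a human lymphoblastoid line, 2500 cells/well, treated 24 hr at 37 C.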

[10] = Cell Viability - LYMP2-017 (AID 972); also: series mostly up to about 92 µM; % is scaled to controls: 0 for no effect and ±100 for the full control effect; nearly all actives have a fitted effect of over 55% in size
Summary of the method: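 In this qHTS format, lymphoblastoid cells in complete medium receive test compound for a day at 37 C before ATP content is quantified by luciferase luminescence. Reported AC50 figures come from standard Hill-equation curve fitting.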

[11] = Cell Viability - LYMP2-019 (AID 973);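 also: 0% = DMSO alone and full effect = 92 µM tetraoctylammonium bromide; nearly all actives have a fitted effect of over 55% in size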
Summary of the method: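 AC50 values come from Hill-equation modelling of qHTS concentration-response curves, where viability is measured as luciferase-based ATP luminescence in the lymphoblastoid line after 24 hr compound exposure in complete culture medium.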

[12] = Cell Viability - LYMP2-021 (AID 974)
Summary of the method: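 In qHTS format, compounds are tested against 2500 lymphoblastoid cells per well for 24 h; viable cell number is inferred from ATP-driven luciferase light, and Hill-equation fitting yields AC50 values.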

[13] = Cell Viability - LYMP2-023 (AID 975)
Summary of the method: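 In this qHTS, ATP-based luciferase luminescence (CellTiter-Glo) is quantified in human lymphoblastoid cells after 24 hr compound treatment at 37 C; tetraoctylammonium bromide serves as positive control. Concentration-response curves are Hill-fitted to give AC50.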

[14] = Cell Viability - LYMP2-025 (AID 976);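 also: series mostly up to about 92 µM; plate controls were DMSO only for no effect and tetraoctylammonium bromide control for full effect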
Summary of the method: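 Luminescent ATP readout after 24 hr treatment of a human lymphoblastoid line (LYMP2-025, 2500 cells/well, 37 C). Reagent developed 30 min at room temperature; AC50 fitted with the Hill equation.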

[15] = Cell Viability - LYMP2-002 (AID 977);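 also: series mostly up to about 92 µM; compound exposure lasted 24 h at 37 °C; plate controls were DMSO only for no effect and 92 µM tetraoctylammonium bromide for full effect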
Summary of the method: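 Human lymphoblastoid cells (2500/well) in complete medium were preincubated 5 hr at 37 C, then exposed to compounds for 24 hr at 37 C. Intracellular ATP was read by CellTiter-Glo luminescence; AC50 came from Hill-equation concentration-response fits.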

[16] = Cell Viability - LYMP2-007 (AID 979);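 also: cells exposed to compound for 24 h before reading; 0% = DMSO only and the negative end = 92 µM tetraoctylammonium bromide; nearly all actives have a fitted effect of over 60% in size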
Summary of the method: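 Measured via luciferase-based ATP quantitation: lymphoblastoid cells, 24 hr compound exposure at 37 C, AC50 from Hill fits.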

[17] = Cell Viability - LYMP2-008 (AID 980); also: % is scaled to controls: 0 for no effect and ±100 for the full control effect; nearly all actives have a fitted effect of over 60% in size
Summary of the method: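 Measured: ATP-dependent luminescence, proportional to viable cell number, in human lymphoblastoid cells treated 24 hr with compound in complete culture medium. Values are AC50s from Hill-equation modelling of qHTS titrations.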

[18] = Cell Viability - LYMP2-010 (AID 981)
Summary of the method: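 This 24 hr viability screen uses LYMP2-010 lymphoblastoid cells, quantifies ATP via luciferase luminescence, and derives AC50 from Hill fits of qHTS concentration-response data.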

[19] = Cell Viability - LYMP2-014 (AID 983);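 also: series mostly up to about 92 µM; plate controls were DMSO only for no effect and 92 µM tetraoctylammonium bromide for full effect; nearly all actives have a fitted effect of over 50% in size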
Summary of the method: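 Quantitative HTS in lymphoblastoid cells: 24 hr compound exposure, then CellTiter-Glo ATP luminescence. Positive control was tetraoctylammonium bromide, 6.4pM to 92 uM.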

[20] = Cell Viability - LYMP2-016 (AID 984)
Summary of the method: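 Acute toxicity in a Coriell human lymphoblastoid line is scored as loss of intracellular ATP over 24 h of treatment in complete medium. CellTiter-Glo signal is fitted across concentrations with the Hill equation to give AC50.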

[21] = Cell Viability - LYMP2-018 (AID 985);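 also: plate controls were DMSO only for no effect and tetraoctylammonium bromide at 92 µM for full effect; nearly all actives have a fitted effect of over 50% in size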
Summary of the method: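 In this qHTS viability assay, cells are treated for 24 hr and cellular ATP is quantified by luciferase-based luminescence, with tetraoctylammonium bromide as positive control.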

[22] = Cell Viability - LYMP2-020 (AID 986)
Summary of the method: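 Cells at 2500 per well receive a 24 hr compound exposure at 37 C. Viability is measured as ATP-dependent luciferase luminescence, with AC50 modeled from qHTS concentration-response curves.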

[23] = Cell Viability - LYMP2-022 (AID 987)
Summary of the method: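 In this qHTS cytotoxicity screen, compound titrations were incubated 24 hr at 37 C with human lymphoblastoid cells in complete medium. Luciferase-based ATP luminescence provided the viability signal.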

[24] = Cell Viability - LYMP2-024 (AID 988)
Summary of the method: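 Cells at 2500 per well received compound for 24 hr after a 5 hr settling period. Viability was scored by CellTiter-Glo luminescence, with AC50 from Hill fits.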

[25] = Cell Viability - LYMP2-026 (AID 989); also: % is scaled to controls: 0 for no effect and ±100 for the full control effect; nearly all actives have a fitted effect of over 50% in size
Summary of the method: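 Acute toxicity screen in complete culture medium, with 24 hr compound exposure at 37 C. Viability read as cellular ATP via luciferase reaction, with tetraoctylammonium bromide (6.4pM to 92 uM) as positive control.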

[26] = Cell Viability - LYMP1-002 - Assay at 24 hr (AID 993); also: % is scaled to controls: 0 for no effect and ±100 for the full control effect
Summary of the method: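 Viability was judged from intracellular ATP using a luciferase read-out, following a 24-hour compound incubation at 37 C of lymphoblastoid cells seeded at 2500 per well. Concentration-response data were fitted to the Hill equation for AC50.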

[27] = Cell Viability - LYMP1-002 - Assay at 40 hr (AID 994)
Summary of the method: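 Concentration-dependent ATP loss after 40 hr treatment at 37 C defined toxicity; AC50 values were obtained by fitting the standard Hill equation.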

[28] = qHTS assay for small molecule disruptors of the mitochondrial membrane potential - 1 hr assay (AID 651754; calls by dose curve; also: % is scaled to controls: 0 for no effect and ±100 for the full control effect; nearly all actives have a fitted effect of over 35% in size)
Summary of the method: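 In this qHTS format, a 1 hr compound treatment of HepG2 cells precedes Mito-MPS staining, and membrane potential is judged from aggregate (red) against monomer (green) fluorescence intensity.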

[29] = qHTS assay for small molecule disruptors of the mitochondrial membrane potential - 5 hr assay (AID 651755; calls by dose curve; also: % is scaled to controls: 0 for no effect and ±100 for the full control effect; nearly all actives have a fitted effect of over 40% in size)
Summary of the method: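 Membrane-potential dye readout: red aggregate (540 ex/590 em) versus green monomer (490 ex/535 em) fluorescence after 30 min dye loading, following 5 hr compound exposure at 37C of overnight-plated HepG2 cells.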

[30] = qHTS assay for small molecule agonists of the antioxidant response element (ARE) signaling pathway measured by Nrf2-dependant transcriptional activity - cell viability counter screen (AID 720653; active = well fitted curve in the direction sought with a large enough effect in the repeat runs; an effect the other way counts as inactive or inconclusive; also: % is scaled to controls: 0 for no effect and ±100 for the full control effect); details: ARE-bla HepG2 viability, CellTiter-Glo ATP luminescence, 16 h; max response: stronger effect = lower value
Summary of the method: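 Cytotoxicity counter screen: intracellular ATP quantified by CellTiter-Glo luminescence in the same ARE-bla HepG2 plates, after 16 h compound exposure and a 2 h beta-lactamase substrate step.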

[31] = qHTS assay for cell viability of HEK293 cells (AID 743288); details: ATP luminescence (CellTiter-Glo), 18 h; max response: stronger effect = lower value
Summary of the method: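 Quantitative high-throughput screen: compounds were pinned onto parental HEK293 cells (2,000 per well) after a minimum 5 h settling at 37 C, incubated 18 h at 37 C, and intracellular ATP measured by luciferase luminescence.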

[32] = qHTS assay for cell viability of the p53RE-bla HCT-116 cell line (AID 743292)
Summary of the method: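 CellSensor p53RE-bla HCT-116 cells, 4,000/well, preincubated 5 h at 37 C, then exposed to compounds in DMSO for 16 h at 37 C. Viability read as CellTiter-Glo luminescence (intracellular ATP) after 30 min at room temperature.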

O=[N+]([O-])c1cc([N+](=O)[O-])c2ccc(S(=O)(=O)O)cc2c1O
inactive: Potency [1] | Potency [2] | Potency [3] | Potency [4] | Potency [5] | Potency [6] | Potency [7] | Potency [8] | Potency [9] | Potency [10] | Potency [11] | Potency [12] | Potency [13] | Potency [14] | Potency [15] | Potency [16] | Potency [17] | Potency [18] | Potency [19] | Potency [20] | Potency [21] | Potency [22] | Potency [23] | Potency [24] | Potency [25] | Potency [26] | Potency [27] | Potency [28] | Potency [29] | max response [30] 17.2% | max response [31] -2.67% | Potency [32]
